HT1080 IDH1KD tx: kills HT-1080 cells with IDH1 knockdown | hit rate 2% among 360,000 | HT-1080 IDH1 knockdown viability, ATP luminescence, 48 h | Potency, µM (series often up to 46.1 µM), without a hit: at the highest dose activity, negative = toxicity, hits mostly cytotoxic;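 also: potency is read from the fitted curve at half-maximal effect; 0% = DMSO wells and -100% = cell-free medium wells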
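After a 2 h attachment period, IDH1KD HT-1080 cells took pin-transferred compound for 48 h at 37 °C; ATP-based luminescence after 10 min room-temperature reagent incubation reported viability.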
uPA surface inh: cell surface uPA generation inhibition | cell surface uPA generation assay, qHTS | Potency, µM (highest dose often 38.3 µM), for inactives: at the top dose activity change, negative = inhibition, hits mostly inhibitors | hit rate 0.31% among 330,000; active = well fitted inhibition curve with a large enough effect; inconclusive = small, poorly fitted or top-dose-only effect; inactive = no such curve, though single readings can be large or run the other way; tested in mouse RAW 264.7 cells; also: potency is read from the fitted curve at half-maximal effect; nearly all actives have a fitted effect of over 55% in size
HT1080NT lethal: kills 2HG-producing HT-1080-NT fibrosarcoma cells | HT-1080-NT fibrosarcoma viability, CellTiter-Glo ATP luminescence, 48 h | Potency, µM (top dose mostly 46.1 µM), for inactives: at the highest dose activity, negative = less viability, most hits filed as cytotoxic | hit rate 1.6% among 360,000 | AID 686970;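 also: NT is the 2HG producing partner of a matched IDH1 knockdown line; potency is read from the fitted curve at half-maximal effect; 0% = DMSO-treated cells and -100% = media-only wells without cells; nearly all actives have a fitted effect of over 55% in size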
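Luminescent CellTiter-Glo readout after 48 hours of compound exposure at 37 degrees C defined viability of HT-1080-NT cells. Activity was normalized to DMSO wells and cell-free media wells; concentration-response curves were fitted and assigned curve classes.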
DT40 TDP1 CPT: DT40-hTDP1 cell growth loss with CPT. AID 686979. chicken DT40 Tdp1-/-;hTDP1 cells + 20 nM CPT, ATP luminescence, 48 h. Potency, µM (top dose mostly 46.2 µM), without a hit: at the top dose activity change, negative = growth inhibition, actives largely listed as inhibitors. hit rate 12% among 420,000; also: potency is read from the fitted curve at half-maximal effect; nearly all actives have a fitted effect of over 55% in size
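Cell growth measured by CellTiter-Glo luminescence after a minimum 48 h, 37 C compound exposure with 20 nM CPT in Tdp1-knockout DT40 cells stably expressing hTDP1, seeded 400/well; qHTS titration format.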
DT40 TDP1 no CPT: qHTS for Inhibitors of human tyrosyl-DNA phosphodiesterase 1 (TDP1): qHTS in cells in absence of CPT. hit rate 15% among 420,000. AID 686978, 2013. DT40 Tdp1-/- hTDP1 cells, no CPT, ATP luminescence, 48 h. Potency, µM (highest dose often 46.2 µM), for the others: top-dose activity change, negative = growth inhibition, hits mostly inhibitors; also: potency is read from the fitted curve at half-maximal effect; nearly all actives have a fitted effect of over 55% in size
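Chicken DT40 Tdp1-/- cells complemented with human TDP1, screened without camptothecin (DMSO vehicle only), 400 cells/well. Compounds pin-transferred, cells incubated at 37 °C for at least 48 hr. Growth read as ATP-dependent luminescence (CellTiter-Glo, 30 min at RT).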
IL1B secr inh: blocks inflammasome-driven IL-1 beta release; THP-1 LPS/ATP IL-1B secretion, AlphaLISA, 16 h; active compounds read low; activity change, % at 57.5 µM; hit rate 4.7% among 360,000; in the data active = activity change below about -50%; inconclusive = mostly about -30% to -49%
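Secreted IL-1B measured by AlphaLISA bead assay after 16 h compound exposure of THP-1 cells; compounds (final up to 57.5 uM) added 1 h before LPS (250 ng/mL) and ATP (1.25 mM) stimulation; lower signal means less secretion.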
Active calls of the source: *; ? = inconclusive; · = no result given; [ ] = remark or other dose. Hits are enriched below; roughly 19% of the tested compounds scored in any of these assays. Unless noted, calls follow the shape of the dose curve; as a rule, active = well fitted curve in the direction sought with a large enough effect; inconclusive = small, poorly fitted or top-dose-only effect, or another doubt; inactive = no such curve, though single readings can be large; an effect the other way counts as inactive or inconclusive. Unless noted, % is scaled to controls: 0 for no effect and ±100 for the full control effect.

SMILES | HT1080 IDH1KD tx | uPA surface inh | HT1080NT lethal | DT40 TDP1 CPT | DT40 TDP1 no CPT | IL1B secr inh
Cc1ccc2c(c1)cc(CN(Cc1ccco1)S(=O)(=O)c1ccccc1)c1nnnn12 | 0% | 2% | -1% | 13µM* | 21µM* | 31
COc1ccc(CCNC(=O)C(=O)NCC2CCCO2)cc1 (stereo not drawn) | 8% | -3% | 9% | -6% | -23% | -5
Cc1ccc(-c2ccnc(-n3ncc(C(=O)NCCN4CCOCC4)c3C3CC3)n2)o1 | · | · | · | 21µM* | -24% | ·
Cc1[nH]nc2oc(=O)c(CCO)c(C)c12 | 0%[9.24 µM] | 11% | -9% | -89% | 4% | 12
O=C(Nc1ccc(Cc2ccncc2)cc1)c1ccc(S(=O)(=O)N2CCOCC2)cc1 | ? | -7% | -5% | ? | 18µM* | -19
COc1ccc(S(=O)(=O)Nc2ccc(N3CCOCC3)cc2)cc1 | -4% | 9% | -3% | -14% | -1% | -3
Cc1ccc(/C=C(\C#N)C(=O)N2CCCC2)c(C)c1 | ? | -7% | 0% | -10% | ? | -87*
CCOC(=O)/C=c1/s/c(=C/c2ccc3cc(OC)ccc3c2)c(=O)n1CC(=O)NCc1ccc2c(c1)OCO2 | 5% | 4% | 0% | 5.8µM* | 9.2µM* | 20
Cc1ccc2c(c1)c1ncnc(N3CCN(c4ccccc4)CC3)c1n2C | 1%[9.24 µM] | 7% | 1% | 21µM* | ? | 16
CC(C)(c1ccccc1)c1ccc(OCCCN2CCNCC2)cc1 | 21µM* | 1% | -5% | 5.8µM* | 7.3µM* | -80*
CC(C)OC(=O)c1cc(NC(=S)Nc2ccc([N+](=O)[O-])cc2)cc(C(=O)OC(C)C)c1 | 21µM* | 1% | ? | 9.2µM* | 12µM* | -101*
NC(=NCCc1ccccc1)NC(=O)c1cc(Cl)ccc1O | -22% | 7% | -12% | ? | 18µM* | -11
O=C(NCCN1CCN(Cc2ccccc2)CC1)c1ccc(CS(=O)(=O)c2ccc(Br)cc2)o1 | -7% | -3% | -2% | ? | ? | -17
Nc1ccn([C@@H]2O[C@H](CNCC3=CCOc4ccc(O)cc43)[C@@H](O)[C@H]2O)c(=O)n1 | 7% | · | 9% | 5% | -7% | 12
O=C(NCc1ccccc1)c1ccc(S(=O)(=O)N2CCCc3ccccc32)cc1 | -6% | -9% | -3% | -28% | 2% | -30
CC(=O)N1c2ccccc2N=C(c2ccc(C(F)(F)F)cc2)C1C(=O)NC1CCCC1 (stereo not drawn) | -15% | · | -9% | ? | ? | 0
CCn1c2ccccc2c2cc(CN3CCN(Cc4cc(OC)c(O)c(OC)c4)CC3)ccc21 | · | · | · | 10µM* | 10µM* | ·
Cc1ccc(-c2c3c([nH]c(=S)c2C#N)CCCC3)o1 | -6% | 7% | -4% | 23µM* | ? | -20
Cc1ccc(-c2nc(NCCN(C)C)c3ccccc3n2)cc1 | 21µM* | -8% | ? | -17% | ? | -95*
CCCCOc1ccc(/C=C(\C(=O)O)c2ccc(S(=O)(=O)N3CCCC3)s2)cc1 | -11% | -22% | -14% | ? | ? | 22
NNC(=O)CN1C(c2ccccc2Br)=Nc2ccc(Br)cc2C1c1ccccc1 (stereo not drawn) | -12% | -1% | -3% | ? | 16µM* | -7
COc1cc(CNc2nnnn2C)cc(OC)c1OC | 2% | 12% | 4% | 16% | -7% | 3
Cc1ccc(C)c(NC(=O)CSc2nc3c(c(=O)n2C)SC(C)C3)c1 (stereo not drawn) | -5% | 14% | -5% | ? | ? | 22
Cc1ccc2nc(N(Cc3cccnc3)C(=O)c3ccco3)sc2c1 | · | · | · | -6% | -4% | ·
Cn1ncc2c(Nc3ccc(Cl)cc3)ncnc21 | 4% | 4% | 14% | ? | ? | 12
SMILES | HT1080 IDH1KD tx | uPA surface inh | HT1080NT lethal | DT40 TDP1 CPT | DT40 TDP1 no CPT | IL1B secr inh
CCN1CCN(Cc2c(O)ccc3c(C)c(-c4ccc(OC)cc4)c(=O)oc23)CC1 | · | · | · | ? | 23µM* | ·
O=C(OCC(=O)N1CCN(C(=O)c2ccco2)CC1)c1cncc(Br)c1 | 4% | -4% | 6% | -4% | 25% | 7
CC(C)COC(=O)Cn1cnc2ccc(Br)cc2c1=O | 1% | 0% | 0% | -7% | ? | 10
O=C(c1ccc(CS(=O)Cc2ccccc2Cl)o1)N1CCN(c2ccccn2)CC1 (stereo not drawn) | -1% | -2% | -12% | ? | 16µM* | 42
CCOC(=O)N1CCN(c2ccc([N+](=O)[O-])cc2)CC1 | 1% | 3% | -1% | ? | ? | 0
C[C@@H]1C(=O)NC2=Nc3cccc(Cl)c3CN21 | · | · | · | -27% | -29% | ·
O=C(COC(=O)c1ccc([N+](=O)[O-])cc1)Nc1ccccc1C(=O)NC1CC1 | 0% | 4% | 4% | 5% | 3% | 15
Cc1ccccc1NC(=O)/C=C/c1cccc(C(F)(F)F)c1 | 8% | -6% | -7% | -19% | -23% | -57*
CCOC(=O)C1(CCOc2ccccc2)CCN(Cc2ccc(OC)c(COC)c2)CC1 | 13µM* | -5% | ? | 18µM* | 18µM* | -52*
CCN(CC)CCNc1nc2c(c(=O)[nH]c(=O)n2C)n1CC(O)COc1ccc(Cl)cc1Cl (stereo not drawn) | -2% | 10% | -5% | -7% | -18% | 0
COc1cccc(NC(=O)Nc2nc(SC(C)(C)C)ns2)c1 | ? | ? | ? | 15µM* | ? | -73*
O=C(CN1C(=O)NC2(CCCCC2)C1=O)Nc1ccc(F)cc1 | 0% | -1% | 10% | 4% | 7% | 25
CCOC(=O)c1ccc(S(=O)(=O)N2CCN(C/C=C/c3ccccc3)CC2)cc1 | -2% | 9% | -5% | ? | 13µM* | 1
CCN(c1ccccc1)S(=O)(=O)c1ccc(Cl)c(NC(=O)Nc2ccc(Cl)cc2C#N)c1 | -34% | -1% | -27% | 16µM* | 16µM* | -53*
CCCCCCc1ccc(N2C[C@H](Cc3ccccc3)[C@@H](CC(=O)Nc3ccccc3)C2=O)cc1 | 1% | 20% | 11% | ? | ? | -22
COc1ccccc1CC(O)CC1c2c(cc3c(c2OC)OCO3)CCN1C (stereo not drawn) | ? | 6% | -12% | 12µM* | 10µM* | ?
